Bioassay records from PubChem.
An excerpt weighted towards active compounds, which were near 2.6% of everything screened.
Cruzain inh noDet – inhibitors of Trypanosoma cruzi cruzain without detergent; P25779; purified cruzain, Z-FR-AMC fluorescence, no detergent; Potency, µM, usual class: inhibitors; 2.3% of 200,000 active; further: nearly all actives have a fitted effect of over 40% in size
Target sequence (P25779 123-467 limits assumed): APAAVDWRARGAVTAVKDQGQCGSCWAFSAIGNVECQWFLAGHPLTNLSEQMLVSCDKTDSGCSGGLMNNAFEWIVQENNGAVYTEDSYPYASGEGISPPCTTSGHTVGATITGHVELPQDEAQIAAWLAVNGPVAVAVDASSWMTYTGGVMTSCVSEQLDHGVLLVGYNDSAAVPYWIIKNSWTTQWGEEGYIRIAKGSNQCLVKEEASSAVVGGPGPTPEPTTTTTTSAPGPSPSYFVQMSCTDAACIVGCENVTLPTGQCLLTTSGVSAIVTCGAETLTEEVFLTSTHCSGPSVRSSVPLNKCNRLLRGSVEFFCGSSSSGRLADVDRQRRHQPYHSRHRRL
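Detergent-free condition (0.00005% Triton X-100) in acetate buffer pH 5.5 with DTT. 1.5 nM enzyme and compound were pre-mixed 15 min, then 2 uM Z-FR-AMC substrate added; reaction progress from fluorescence change between first and third reads (60 s).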
Cruzain Triton – inhibitors of Trypanosoma cruzi cruzain with detergent. AID 1478. Potency, µM, most hits filed as inhibitors. 0.43% of 200,000 active. P25779. purified cruzain, Z-FR-AMC fluorescence, 0.01% Triton; further: nearly all actives have a fitted effect of over 40% in size
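Sodium acetate buffer (100 mM, pH 5.5) containing 5 mM DTT and 0.01% Triton X-100 hosted 1.5 nM cruzain and test compound for 15 min at room temperature. Cleavage of 2 uM Z-FR-AMC was then tracked by fluorescence.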
Papain inh – blocks papain protease activity, flagging nonselective cruzain hits | shares compounds with Cruzain Triton | purified papain, Z-FR-AMC fluorescence cleavage | Potency, µM, most hits filed as inhibitors | 41% of 410 active; further: nearly all actives have a fitted effect of over 35% in size
Target sequence (P00784 whole entry, looked up): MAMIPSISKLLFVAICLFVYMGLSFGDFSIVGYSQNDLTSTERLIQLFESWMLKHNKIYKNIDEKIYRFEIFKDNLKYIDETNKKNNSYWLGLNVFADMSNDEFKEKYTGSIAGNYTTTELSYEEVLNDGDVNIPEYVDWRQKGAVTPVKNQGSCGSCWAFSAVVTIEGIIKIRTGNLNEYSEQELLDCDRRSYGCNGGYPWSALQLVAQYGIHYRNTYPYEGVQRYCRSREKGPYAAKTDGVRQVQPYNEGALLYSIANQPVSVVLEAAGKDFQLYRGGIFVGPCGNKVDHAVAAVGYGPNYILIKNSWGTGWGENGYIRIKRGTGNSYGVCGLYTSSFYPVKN
Each line names hits and unclear results; the compound was inactive in the other large screens (follow-up assays come after a bar, where shown). The call rests on the fitted dose curve; in most records, active means well fitted curve in the direction sought with a large enough effect; inconclusive means small, poorly fitted or top-dose-only effect, or another doubt; inactive means no such curve, though single readings can be large; an effect the other way counts as inactive or inconclusive.

Cc1ccc(OCCCn2c(CCCNC(=O)C3CCCCC3)nc3ccccc32)cc1	none (no result: Cruzain inh noDet, Cruzain Triton) | Papain inh inactive
COc1cc(C(=O)O/N=C2\C=CC(=O)C(C)=C2)cc(OC)c1OC	Cruzain Triton inconclusive
COc1ccc(-c2cc(C#N)nc(N3CCN(C)CC3)n2)cc1	Cruzain inh noDet 16µM, Cruzain Triton 25µM | Papain inh inactive
O=C(CNC(=O)c1ccccc1)OCC(=O)c1ccccc1	none (no result: Cruzain inh noDet, Cruzain Triton) | Papain inh inactive
CC(C)NS(=O)(=O)c1ccc(OCC(=O)N2CCN(c3ccccc3F)CC2)cc1	none
COc1cccc(Nc2nc(C#N)nc(NC3CCCC3)n2)c1	none (no result: Cruzain inh noDet, Cruzain Triton) | Papain inh 0.282µM
N#Cc1nc(Nc2cccc3ccccc23)nc(NC2CCCC2)n1	none (no result: Cruzain inh noDet, Cruzain Triton) | Papain inh 4.47µM
COc1cc(OC)c(-c2nn3c(-c4cc(C)[nH]n4)nnc3s2)cc1OC	none (no result: Cruzain inh noDet, Cruzain Triton) | Papain inh inactive
COc1ccc(-n2c(SCC(=O)c3ccccc3)nc3c([nH]c4ccccc43)c2=O)cc1	none
Cn1ncnc2c(=O)n(C)c(=O)nc1-2	Cruzain inh noDet 1.26µM, Cruzain Triton 1.26µM | Papain inh inactive
COc1ccc(C(=O)COC(=O)CNC(=O)C2CCCCC2)c(OC)c1	Cruzain inh noDet 6.31µM, Cruzain Triton 3.98µM | Papain inh inactive
COc1cc(CN(C(=O)c2ccc(OC(C)C)cc2)c2ccccn2)cc(OC)c1OC	Cruzain inh noDet inconclusive
CCCCN(Cc1ccccc1)S(=O)(=O)c1cc(Br)cc2c1N(C(C)=O)CC2	none
N#Cc1nc(Nc2ccc(F)cc2)nc(NC2CCCC2)n1	none (no result: Cruzain inh noDet, Cruzain Triton) | Papain inh 0.447µM
COC(=O)c1c(NC(=O)C2c3ccccc3Oc3ccccc32)sc2c1CCC(C)C2 (stereo unspecified)	none
CC(C)Cn1c(SCc2nnc(-c3cccs3)o2)nc(O)cc1=O	none
CNC(=O)c1ccc2nc(-c3cccc(C)c3)c(-c3cccc(C)c3)nc2c1	none (no result: Cruzain inh noDet, Cruzain Triton) | Papain inh inactive
O=C(COc1ccc(F)cc1)NCCc1nc2ccccc2[nH]1	Cruzain Triton 1.6µM | Papain inh 3.5µM
COc1ccc(C2c3c(n(C)c4ccccc34)C(=O)N2CC(=O)Nc2c(C)cc(C)cc2C)cc1 (stereo unspecified)	Cruzain inh noDet inconclusive
CCc1ccc(-c2nc3c(=O)n(C)c(=O)nc-3n(CC)n2)cc1	none (no result: Cruzain inh noDet, Cruzain Triton) | Papain inh inactive
CCCn1c(SCC(=O)N2CC(=O)Nc3ccccc32)nc2ccccc21	Cruzain Triton 13µM | Papain inh inactive
CC(C)C(=O)OCc1cc(=O)n2nc(C3CC3)sc2n1	none
C=CCc1ccccc1OC[C@H](O)CNC(C)C	none
Cc1ccccc1OCCn1c(CCNC(=O)C2CCCCC2)nc2ccccc21	Cruzain Triton 1.4µM | Papain inh inactive
CC(C)c1ccc(NC(=O)c2ccc(F)c(S(=O)(=O)N3CCN(c4ccccc4F)CC3)c2)cc1	none
CC(C)(C)NC(=O)COC(=O)CNC(=O)C1CCCCC1	none (no result: Cruzain inh noDet, Cruzain Triton) | Papain inh inactive
O=C(Cn1ncn2c(cc3sccc32)c1=O)NCCc1ccccc1	none
CCc1ccc(OCCCCn2c(CCNC(=O)C3CCCCC3)nc3ccccc32)cc1	none (no result: Cruzain inh noDet, Cruzain Triton) | Papain inh 22µM
CCCCNc1nc(C)nc2c1nc(-c1ccccc1)n2CCN1CCCC1	none
O=C(NCCc1nc2ccccc2n1CCOc1ccccc1)C1CCCCC1	none (no result: Cruzain inh noDet, Cruzain Triton) | Papain inh inactive
CC(C)C[C@@H](CC(=O)N[C@@H](CCCN)CC(=O)N[C@@H]1CCNC[C@H]1C(=O)N[C@H](CC(=O)N[C@@H](CCC(=O)O)CC(=O)O)CC(C)C)NC(=O)[C@@H]1CCCC[C@H]1N	none
O=C(NCCCc1nc2ccccc2n1Cc1ccccc1Cl)C1CCCCC1	none
CC(C)NC(=O)COC(=O)CNC(=O)C1CCCCC1	none (no result: Cruzain inh noDet, Cruzain Triton) | Papain inh inactive
N#Cc1nc(Nc2cccc(Br)c2)nc(NC2CCCC2)n1	none (no result: Cruzain inh noDet, Cruzain Triton) | Papain inh 1.26µM
CCNC(=O)c1c(NC(=O)COc2ccc(F)cc2)sc2c1CCCC2	none
CCOc1cc(Br)cc(C2NC(=O)c3c(sc4c3CCN(C)C4)N2)c1O (stereo unspecified)	none
CCOc1ccccc1CNC(=O)c1sc2ncccc2c1-n1cccc1	none
N#Cc1nc(Nc2ccccc2)nc(NC2CCCC2)n1	none (no result: Cruzain inh noDet, Cruzain Triton) | Papain inh 0.447µM
Cc1ccc(C)c(OCCn2c(CCNC(=O)C3CCCCC3)nc3ccccc32)c1	Cruzain Triton 1.3µM | Papain inh inactive
COC(=O)C(C(=O)OC)C(Cc1cc(F)cc(F)c1F)NC=O (stereo unspecified)	none
COc1ccc(N2C(=O)CSC23CCC(C(C)(C)C)CC3)cc1 (stereo unspecified)	Cruzain inh noDet inconclusive
CCCC=O	none
O=C(Nc1ccc(F)cc1)NC1CCCCC1	none
CC(=O)CSCc1ccccn1	none
COc1ccc(Cn2ccnc2SCC(=O)Nc2cc(C(F)(F)F)ccc2Cl)cc1	none
O=C(CNC(=O)c1ccco1)OCC(=O)c1ccc2c(c1)CCCC2	none
CCOc1ccc2[nH]c(=O)c(CN(Cc3nnnn3Cc3ccco3)C3CCCCC3)cc2c1	Cruzain inh noDet 10µM, Cruzain Triton 6.31µM | Papain inh inactive
CC1=C2C(=O)[C@@H]3[C@@H](CC=C4C[C@@H](O)CC[C@@]43C)[C@H]2CC[C@@]12O[C@H]1C[C@H](C)CN[C@H]1[C@@H]2C	none
O[C@@H](c1cc([C@@]23C[C@H]4CC[C@@H]2C[C@H](C4)C3)nc2c(Cl)cc(Cl)cc12)C1CCCCN1 (stereo partly specified)	none
CCCN(CCC)c1nc(C#N)nc(N(CCC)CCC)n1	none (no result: Cruzain inh noDet, Cruzain Triton) | Papain inh 2.51µM
O=C(NCCc1nc2ccccc2n1CCCOc1ccccc1Cl)C1CCCCC1	none (no result: Cruzain inh noDet, Cruzain Triton) | Papain inh inactive
COC(=O)c1c(NC(=S)Nc2ccc(CC(=O)O)cc2)sc(C)c1C	none
Cc1ccc(C(=O)N2CC(=O)Nc3ccc(Br)cc3C2c2ccc(F)cc2)cc1C (stereo unspecified)	Cruzain inh noDet inconclusive
O=C1c2ccccc2C(=O)N1c1ccc(-c2nc3ccccc3o2)cc1	none
N#Cc1nc(Nc2ccc(-c3ccccc3)cc2)nc(NC2CCCC2)n1	none (no result: Cruzain inh noDet, Cruzain Triton) | Papain inh 3.55µM
CCN(Cc1ccccc1)c1nc2c(S(=O)(=O)c3ccccc3)nnn2c2ccc(Cl)cc12	Cruzain inh noDet inconclusive | Papain inh 31.6µM
COc1ccc(C2=NN(CCC(=O)NCCc3ccccc3)C(=O)CC2)cc1	none
O=C(NCCc1nc2ccccc2n1Cc1ccccc1F)c1ccc(F)cc1	Cruzain Triton 3.2µM | Papain inh inactive
CC(=O)c1cccc(NC(=O)COc2ccccc2)c1	none
COc1cccc(N2CC(C(=O)Nc3nnc(SCC(=O)c4ccccc4)s3)CC2=O)c1 (stereo unspecified)	none
O=C(CNC(=O)C1CCCCC1)OCC(=O)c1ccc2c(c1)CCC2	none (no result: Cruzain inh noDet, Cruzain Triton) | Papain inh inactive
Cn1c(=O)c(-c2ccc(Cl)cc2)nc2cncnc21	none
COc1cc2cc(CN(Cc3nnnn3Cc3ccco3)C3CCCCC3)c(=O)[nH]c2cc1OC	Cruzain inh noDet 7.94µM, Cruzain Triton 7.08µM | Papain inh 28.2µM
O=C(NCCc1nc2ccccc2n1CCOc1cccc2ccccc12)C1CCCCC1	none (no result: Cruzain inh noDet, Cruzain Triton) | Papain inh inactive
O=c1cc(-c2ccccc2)oc2cc(O[C@@H]3O[C@H](CO)[C@@H](O)[C@H](O)[C@H]3O)c(O)c(O)c12	none
Cc1noc(C)c1-c1nc(Nc2ccc(F)cc2)c2ccccc2n1	Cruzain inh noDet inconclusive
CCCCNC(=O)Cn1c(SCc2cccc(C)c2)nc2ccncc21	none (no result: Cruzain inh noDet, Cruzain Triton) | Papain inh inactive
O=C(CNC(=O)C1CCCCC1)OCC(=O)c1ccc(Br)cc1	none (no result: Cruzain inh noDet, Cruzain Triton) | Papain inh inactive
NC(=O)CSc1nnc([C@@H](N)Cc2c[nH]c3ccccc23)o1	Cruzain inh noDet 10µM, Cruzain Triton 8.9µM | Papain inh inactive
Cc1ccc2oc(=O)c3cnn(CC(=O)N(C)c4ccc(F)cc4)c3c2c1	none
CCOC(=O)c1cccc(NC(=O)c2ccc3nc(Cc4ccccc4)oc3c2)c1	none
CCOc1ccccc1NC(=O)C1CCN(S(=O)(=O)c2cc(Br)cc3c2N(C(C)=O)CC3)CC1	none
Cc1cccc(C2=NN(c3ccccc3)[C@@H](C(=O)N3CCOC3=O)[C@@H]2C)c1	none
CSCC[C@H](NC(=O)COc1ccc(Cl)cc1Cl)c1nc2ccccc2[nH]1	Cruzain Triton 6.31µM | Papain inh inactive
Nc1nc(NCC2CCC(CNS(=O)(=O)c3cccc4ccccc34)CC2)nc2ccccc12 (stereo unspecified)	Cruzain inh noDet inconclusive
